According to PubChem BioAssay (NCATS):
Records with an inconclusive call do not appear. A number with no mark means an inactive call. Calls follow the shape of the dose curve; as a rule, active = well fitted cell-killing curve with a large enough effect; inconclusive = small, poorly fitted or top-dose-only effect, or effect the other way; inactive = flat fitted curve, though single readings scatter.

Tested on: Hek293T
Assay: Primary qHTS to identify gynecologic anti-cancer compounds using libraries of approved drugs and bioactive compounds (AID 1345084); also: nearly all actives have a fitted effect of over 55% in size
Conditions: Gynecologic cancer cell panel viability, ATPlite luminescence, 48 h, control line for the selectivity index; series mostly up to 57.5 µM; activity change, negative = cytotoxicity: at the top concentration
Outline: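 Luminescence from the ATPlite ATP-monitoring reagent indicates viable cell number; lower signal means cytotoxicity. Cells received compound 16 h after seeding and were exposed for 48 h across five concentrations.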
% is scaled to controls: 0 for no effect and ±100 for the full control effect.

SMILES	activity change, negative = cytotoxicity
CN(C(=O)CCCOc1ccc2[nH]c(=O)ccc2c1)C1CCCCC1	-27.7%
NC(=O)N1c2ccccc2C=Cc2ccccc21	-2.37%
CCCN(CCC)CCc1cccc2c1CC(=O)N2	-8.66%
CCn1nc(C(=O)O)c(=O)c2cc3c(cc21)OCO3	0.669%
CCc1c(C)[nH]c2c1C(=O)C(CN1CCOCC1)CC2 (stereo unspecified)	5.42%
C[C@]12CCC(=O)C=C1CC[C@@H]1[C@@H]2C(=O)C[C@@]2(C)[C@H]1CC[C@]2(O)C(=O)CO	0.657%
COc1ccc2c(c1OC)C(=O)O[C@@H]2[C@H]1c2c(cc3c(c2OC)OCO3)CCN1C	-22.3%
COc1cc(Cc2cnc(N)nc2N)cc(OC)c1OC	1.63%
N[C@@H](COP(=O)(O)O)C(=O)O	5.5% [at 25.3 µM]
CN1CCN(CC(=O)N2c3ccccc3C(=O)Nc3cccnc32)CC1	3.74% [at 6.55 µM]
COc1ccc(CCN(C)CCCC(C#N)(c2cc(OC)c(OC)c(OC)c2)C(C)C)cc1OC (stereo unspecified)	0.623%
CN/C(=C\[N+](=O)[O-])NCCSCc1ccc(CN(C)C)o1	1.04%
OC(CCN1CCCCC1)(c1ccccc1)C1CCCCC1 (stereo unspecified)	-6.89%
CCN1CCC[C@H]1CNC(=O)c1c(O)c(Cl)cc(Cl)c1OC	0.0139%
COC(=O)C1=C(C)NC(C)=C(C(=O)OC(C)(C)CN(C)CCC(c2ccccc2)c2ccccc2)C1c1cccc([N+](=O)[O-])c1 (stereo unspecified)	-21.1%
CC(=O)Nc1nnc(S(N)(=O)=O)s1	6.09%
CN(C)CCCN1c2ccccc2Sc2ccccc21	-5.2%
CC(C)NCC(O)c1cc(O)cc(O)c1 (stereo unspecified)	-6.3%

SMILES	activity change, negative = cytotoxicity
CN(C)CCOC(=O)COc1ccc(Cl)cc1	2.21%
CCCCCCCC/C=C\CCCCCCCC(=O)NCc1ccc(O)c(OC)c1	2.02%
CNC1(C)C2CCC(C2)C1(C)C (stereo unspecified)	-4.91%
CCCCNc1c(C(=O)OCC)c(C)nc2c1cnn2CC	-11.6%
CN(C)C/C=C(/c1ccc(Br)cc1)c1cccnc1	5.94%
CO[C@@]1(NC(=O)CSCC#N)C(=O)N2C(C(=O)O)=C(CSc3nnnn3C)CS[C@@H]21	21.5%
CCN1CCc2nc(N)oc2CC1	3.09%
C[C@]12CCC(=O)C=C1CC[C@@H]1[C@@H]2CC[C@@]2(C)[C@H]1CC[C@]2(O)C(=O)CO	8.68%
CCN(CC)CC(=O)Nc1c(C)cccc1C	1.68%
C(=C\c1ccccc1)/CN1CCN(C(c2ccccc2)c2ccccc2)CC1	0.859%
Cc1nc2ccccn2c(=O)c1CCN1CCC(C(=O)c2ccc(F)cc2)CC1	-6.8%
c1ccc2c(c1)CCCC2C1=NCCN1 (stereo unspecified)	9.8%
Cc1nc2sccn2c(=O)c1CCN1CCC(=C(c2ccc(F)cc2)c2ccc(F)cc2)CC1	-6.27%
CCCNC(C)C(=O)Nc1ccccc1C (stereo unspecified)	2.04%
O=C(O)CP(=O)(O)O	-1.47%
CN1C[C@H](C(=O)N[C@]2(C)O[C@@]3(O)[C@@H]4CCCN4C(=O)[C@H](Cc4ccccc4)N3C2=O)C[C@@H]2c3cccc4[nH]cc(c34)C[C@H]21	-0.0589%
Cc1nnc(SCC2=C(C(=O)O)N3C(=O)[C@@H](NC(=O)Cn4cnnn4)[C@H]3SC2)s1	4.92%
Fc1ccc(C(c2ccc(F)cc2)N2CCN(C/C=C/c3ccccc3)CC2)cc1	-0.0935%
